Consider 65 compounds from PubChem BioAssay AID743280 (The Scripps Research Institute Molecular Screening Center, 2014).

The inhibition is the change of the read-out against control, counted positive when it falls.

The whole screen tested about 2,000 compounds, of which about 680 (34%) were called active. Only a sample is shown. Unmarked numbers belong to inactive results.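 How the source made its calls: active means mean inhibition across triplicates above the hit cutoff set in the earlier primary screen (cut at about 19% in these data); inactive means the rest.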

In the experiment the target is Group 3 secretory phospholipase A2 (Homo sapiens) (UniProt Q9NZ20). Kind of experiment: human group III sPLA2 inhibitors, confirmation, biochemical, QFRET, triplicate (AID 743280).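 Further: 0% = enzyme with DMSO and 100% = DMSO wells lacking enzyme.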 The following applies: recombinant hGIII-sPLA2, BODIPY PC-A2 QFRET fluorescence; at 12.2 µM; stronger effect = higher value.
Sequence of Group 3 secretory phospholipase A2 (Homo sapiens) (Q9NZ20 whole entry, looked up): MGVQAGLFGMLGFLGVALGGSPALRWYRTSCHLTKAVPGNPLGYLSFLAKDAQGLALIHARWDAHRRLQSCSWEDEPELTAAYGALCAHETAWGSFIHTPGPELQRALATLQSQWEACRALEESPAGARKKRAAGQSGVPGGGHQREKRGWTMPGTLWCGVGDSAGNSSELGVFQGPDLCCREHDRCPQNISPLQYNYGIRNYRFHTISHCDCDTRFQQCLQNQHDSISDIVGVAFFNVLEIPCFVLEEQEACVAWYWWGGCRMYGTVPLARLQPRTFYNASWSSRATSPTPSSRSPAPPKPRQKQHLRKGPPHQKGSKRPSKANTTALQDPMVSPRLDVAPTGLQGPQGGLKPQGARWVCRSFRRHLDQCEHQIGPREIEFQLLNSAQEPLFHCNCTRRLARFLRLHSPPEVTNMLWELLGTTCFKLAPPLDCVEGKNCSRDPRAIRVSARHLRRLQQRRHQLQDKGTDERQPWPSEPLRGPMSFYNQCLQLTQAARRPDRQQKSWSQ
On to `O=C(CCl)NNc1cccc(Cl)n1`, for which the inhibition is 74.6% (active). As to `CC(C)=CCCC1(C)C=Cc2c(ccc3c2[nH]c2cc(O)c(C)cc23)O1` (stereo not given), the inhibition was -8.08%. Turning to `C=CCNc1scc(-c2ccccc2)[n+]1CC=C`, the inhibition is 10.9%.

For `CC(=O)/C(=N\Nc1ccc(Cl)cc1Cl)Sc1cccc2cccnc12`, the inhibition is -6.23%. In the case of `CCCCn1c(=S)[nH]c2ccccc2c1=O` it was 12.9%; in that of `Cn1cc(Cl)c(C(=O)NNC(=S)Nc2cccc(Cl)c2)n1`, 42.3% (active). Next, `CC(C(=O)Nc1ccccc1-c1ccccc1)N1CCOCC1` (stereo not given): 3.12%. On to `C/C(=N/NC(=O)c1cc(Cl)ccc1O)C12CC3CC(CC(C3)C1)C2`, for which the inhibition is 15.1%.

`COc1ccccc1OCCn1c(SCC(N)=O)nc2ccccc21`: the inhibition is 13.8%.

As for `Cc1c(NC(=S)NCc2ccc(F)cc2)cccc1[N+](=O)[O-]`, the inhibition is 3.91%. On to `COc1cc(OC)cc(C2=Cc3ccccc3C(CC(=O)c3ccco3)N2c2ccc(-c3cnc(OC)nc3)cc2)c1` (stereo not given), for which the inhibition was 1.48%. For the compound `Cc1cccc(-n2cnc(C(=O)NNC(=S)Nc3ccccc3)c2)n1`, the inhibition was 46.5% (active). In the case of `Cc1sc2nc(SCC(=O)c3ccc(O)c(O)c3)n(Cc3ccco3)c(=O)c2c1C` it was -10.3%; in that of `CCc1cc(-c2n[nH]c(=S)n2CC(C)C)cs1`, 24.9% (active).

`Nc1ccc2c(c1)C(O)c1ccc(Cl)cc1-2` (stereo not given): the inhibition is 26.1% (active).

On to `CC(NC(=O)COC(=O)Cn1cc(C(F)(F)F)ccc1=O)c1ccccc1` (stereo not given), for which the inhibition was 0.6%.

With `C=CCn1c(C23CC4CC(CC(C4)C2)C3)n[nH]c1=S`, the inhibition is 27.1% (active). Consider `CCN(CC(=O)NC1CCS(=O)(=O)C1)S(=O)(=O)c1ccccc1` (stereo not given), for which the inhibition was -6.89%. As to `O=C(Nc1cccc(F)c1)c1cc(-c2ccco2)nc2ccccc12`, the inhibition was 9.4%. In the case of `O=C1C(=O)N(Cc2ccc(-c3ccsc3)cc2)c2ccc(OC(F)(F)F)cc21`, the inhibition was 32.9% (active). Regarding `C/C(=N\NC(=O)CSc1nc2ccccc2c(=O)n1-c1ccccc1C)c1cccs1`, the inhibition is -11%. `Cc1cccc(NC(=S)NCCN(C2CCCCC2)C2CCCC2)c1`: the inhibition is 15.1%. In the case of `Cc1ccc(C2CC(c3cccc(C)c3)n3nc(N)nc3N2)cc1` (stereo not given) it was 6.67%; in that of `Brc1ccccc1C1Nc2cccc3cccc(c23)N1`, 58.1% (active). In the case of `CC(C)c1ccc(Nc2nnc(SCC(=O)c3nnc(-c4ccccc4)o3)s2)cc1` it was 6.4%. In the case of `COc1cc(/C=N/n2c(C)n[nH]c2=S)ccc1OCc1ccccc1`, the inhibition was 6.69%. Take `Oc1ccc2ccccc2c1N=Nc1nccs1`: the inhibition was 47.5% (active).

On to `N=C(N)SCc1cccc2ccccc12`, for which the inhibition is 23.3% (active). Take `Cc1cc(NCCc2c[nH]c3ccccc23)ccc1Oc1cccnc1`: the inhibition is 10.5%. `O=C(NNC(=S)NC1CCCCC1)c1ccccc1Cl`: the inhibition was 31.4% (active). On to `CC(C)(c1ccccc1)c1ccc(OCCN)cc1`, for which the inhibition was 0.24%. `Cc1[nH]c(N)nc(=S)c1CCCNc1ccccc1`: the inhibition is 18.5%.

In the case of `Cc1ccc(S(=O)(=O)N2CCOCC2)cc1C(=O)NC(=S)N(Cc1ccccc1)C(C)C`, the inhibition was 21.7% (active). In the case of `CC1=CC(C)(C)NC(=S)N1c1ccccc1`, the inhibition was 14.3%. With `COCCn1c(SCC(=O)Nc2cc(OC)ccc2OC)nc2c(c1=O)SC(C)C2` (stereo not given), the inhibition was -3.55%. In the case of `C/C(=N\Nc1ccc(Cl)nn1)c1ccccc1O`, the inhibition is 7.83%. As to `O=C(COc1ccc(S(=O)(=O)NCc2ccccc2)cc1)N1CCOCC1`, the inhibition was -1.27%.

As to `O=C(NNC(=S)Nc1ccc(Br)cc1Cl)c1ccco1`, the inhibition is 32.4% (active).

For the compound `CCOC(=O)NC(=O)/C(C#N)=C\c1ccccc1`, the inhibition was -5.62%. Next, `Nc1[nH]c(C(=O)c2ccccc2)c(-c2ccc(Br)cc2)c1C(=O)NC1CC1`: 12.2%. In the case of `CC(Oc1ccc2ccccc2c1)C(=O)NNC(=S)NC(=O)c1ccco1` (stereo not given), the inhibition is 22.6% (active). In the case of `Cc1ccc(NC(=S)NNC(=O)CSc2nnc(SCc3ccccc3Cl)s2)cc1`, the inhibition is 3%. As for `Cc1c(Cl)cccc1NC(=S)NCc1ccc2c(c1)OCO2`, the inhibition was 13.1%. In the case of `S=C(NNC(=S)NC1CC2CCC1C2)NC1CC2C=CC1C2` (stereo not given), the inhibition was 22.1% (active). Next, `CN(CC(=O)Nc1ccc(N2CCOCC2)cc1)CC(=O)Nc1ccccc1[N+](=O)[O-]`: -2.32%; `C/C(=N\NC(=S)Nc1ccc(C)cc1)c1cc2ccccc2o1`: 40.2% (active). On to `CCOc1ccc2[nH]c(=S)sc2c1`, for which the inhibition is 27.4% (active). In the case of `O=C(OC12CC3CC(CC(C3)C1)C2)c1ccc(NCc2cc(O)ccc2O)cc1`, the inhibition was 42.8% (active).

Regarding `Cc1cccc(C)c1NC(=O)CN1C(=O)C(C)Oc2ccccc21` (stereo not given), the inhibition is 3.96%. Next, `CCNC(=S)Nc1ccc(OC(F)(F)F)cc1`: 10.7%.

For the compound `CC[C@]1(O)C[C@@H]2CN(CCc3c([nH]c4ccccc34)[C@@](C(=O)OC)(c3cc4c(cc3OC)N(C)[C@H]3[C@@](O)(C(=O)OC)[C@H](OC(C)=O)[C@]5(CC)C=CCN6CC[C@]43[C@@H]65)C2)C1`, the inhibition was 10.2%. Take `CC(=O)c1nnn(-c2ccc(Cl)cc2C#N)c1C`: the inhibition was 1.06%. In the case of `NC(Cc1ccccc1)c1csc(Nc2cc(Oc3ccccc3)ncn2)n1` (stereo not given) it was 9.47%; in that of `COc1ccnc(NC(=S)N2CCN(c3ncc(C(F)(F)F)cc3Cl)CC2)c1`, 19%. Next, `O=C(NNC(=S)Nc1ccc(F)cc1)[C@H]1C[C@@H]1c1ccccc1`: 35.9% (active); `CCN(Cc1ccccc1)C(=O)CN1C(=S)NC(C)(C)CC1C` (stereo not given): 8.88%. Regarding `NC(c1csc(NC(=O)Nc2ccccc2Oc2ccccc2)n1)c1ccccc1Cl` (stereo not given), the inhibition was 8.22%. Turning to `Cc1c(C(=O)N/N=C/c2ccccc2)[nH]c2c([N+](=O)[O-])cccc12`, the inhibition is -5.71%.

As to `CSC1=NN(c2ccccc2)CN(c2ccccc2)N1C`, the inhibition was 25.6% (active).

For the compound `COCCCNC(=O)CNC(=S)N(Cc1cc(OC)c(OC)c(OC)c1)C1CCCC1`, the inhibition was 7.62%. In the case of `CCOc1ccc(Br)cc1CSC(=N)N` it was 26% (active).

For `CC(C)c1cc(C(=O)N/N=C/c2ccoc2)c(O)c(C(C)C)c1`, the inhibition was 9.71%.

`c1ccc(C2=Nc3cccc4cccc(c34)N2)cc1`: the inhibition was 50.5% (active). In the case of `O=C(/C=C/c1c(Cl)cccc1Cl)NCc1ccccc1` it was 3.51%; in that of `CN(C)c1ccc(NC(=O)NC2CCCCN(Cc3ccc(Cl)cc3)C2=O)cc1` (stereo not given), 6.59%.
